Shiga inhibitor = inhibitors of Shiga toxin in Vero cells | Vero cells, Shiga toxin protein synthesis inhibition reporter | inhibition, % at 38.7 µM | hit rate 9.2% among 290,000; in the data active means inhibition mostly above about 28%, no sharp cut-off; inactive means mostly below about 43%; further: 0% is about no effect
Pf growth 48h = inhibits P. falciparum growth in the first generation, 48 h; P. falciparum luciferase growth in erythrocytes, 48 h; Potency, µM (doses to about 28.7 µM), inactives show at the highest dose activity change, negative = inhibition, most hits filed as inhibitors; hit rate 5.9% among 310,000; AID 504832; further: potency means the concentration at half of the fitted maximal effect; on the % scale 0 is the no-effect control and ±100 the full control effect
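Cell-based growth assay: transgenic P. falciparum expressing firefly luciferase, cultured in red cells within RPMI 1640 containing 0.5% w/v Albumax, 24 mM bicarbonate and gentamycin. A drop in luciferase activity indicates inhibition.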
HCV inhibitor = HCV inhibition. Potency, µM (top dose mostly 41.8 µM), without a hit: at the highest dose activity change, negative = inhibition, most hits filed as inhibitors. Huh7.5.1 HCVcc-Cre infection, luciferase reporter, 44 h. hit rate 3.4% among 340,000. AID 651820; further: potency means the concentration at half of the fitted maximal effect; on the % scale 0 is the no-effect control and ±100 the full control effect
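Antiviral activity was scored by luciferase reporter output from cells infected with HCVcc-Cre (~0.5 moi) in presence of compound, 44 h infection period, cells seeded 1,000/well 4 h prior.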
Cycloheximide cs = affects cycloheximide protein synthesis inhibition readout, counter-screen; cell reporter, cycloheximide protein synthesis inhibition counterscreen; max response, %; hit rate 12% among 300,000; AID 2314; in the data active means max response mostly above about 13%, no sharp cut-off; inactive means mostly below about 14%; further: read at 38.3 µM for the half of the compounds with a filed dose; 0% is about no effect
Pf growth 96h = inhibits malaria parasite growth, 96 h. P. falciparum luciferase reporter growth, 96 h. Potency, µM (doses to about 28.7 µM), for the others: at the highest dose activity change, negative = inhibition, actives largely listed as inhibitors. hit rate 6.9% among 320,000; further: potency means the concentration at half of the fitted maximal effect; on the % scale 0 is the no-effect control and ±100 the full control effect
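Luminescence readout: decreased luciferase signal marks inhibited growth of reporter-expressing P. falciparum in infected red cells (2% hematocrit, 0.05% parasitemia final), exposed to compound two generations (96 h, 37 C, 5% CO2).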
HCMV antiviral = human cytomegalovirus inhibition. HFF cells, HCMV-luciferase reporter, 72 h; stronger effect = lower value. activity change, negative = inhibition, % at 57.5 µM. hit rate 4.5% among 410,000; in the data active means activity change below about -60%; inconclusive means no clear call, values can overlap the other calls; inactive means above about -39%; further: on the % scale 0 is the no-effect control and ±100 the full control effect
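Compounds were evaluated in HFFs infected with an HCMV luciferase reporter virus (MOI 1 PFU/cell). Luciferase in lysates collected 72 h post infection served as the replication measure.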
Starred values were filed as active, the others as inactive; ? = inconclusive; nt = no result shown; [ ] = remark or other dose. A selection: hits, their analogues and other compounds. The true share with any hit is near 21%. Unless noted, the call rests on the fitted dose curve; in most records, active means well fitted inhibition curve with a large enough effect; inconclusive means small, poorly fitted or top-dose-only effect, or another doubt; inactive means no such curve, though single readings can be large or run the other way.

SMILES	Shiga inhibitor	Pf growth 48h	HCV inhibitor	Cycloheximide cs	Pf growth 96h	HCMV antiviral
COc1ccc(C(=O)c2nccc3ccccc23)cc1	47.7	20.3%	6.0%	36.8*	29.9%	?
C=CCNC(=O)CN1CCN(C(c2ccccc2)c2ccccc2)CC1	-8.6	?	?	-1.9	13.1µM*	65.0
COc1ccc(-c2nc(SCC(=O)NC(C)CCc3ccccc3)n[nH]2)cc1 (stereo not drawn)	nt	nt	nt	nt	nt	-89.1*
CCOC(=O)c1cccc(NC(=O)CSc2nncn2-c2ccccn2)c1	23.0	-0.1%	6.5%	-3.3	-4.6%	-1.3
CC1(c2nnc(-c3ccccc3)o2)CC(c2ccc([N+](=O)[O-])cc2)=NO1 (stereo not drawn)	nt	nt	?	nt	nt	-68.2*
COc1ccccc1/C=C/C(=O)N1CCOCC1	-3.6	nt	4.4%	-1.1	11.3%	-71.5*
COc1ccc(-c2cc(C)no2)cc1S(=O)(=O)Nc1c(C)cc(C)cc1C	nt	nt	nt	nt	nt	0.0
CCCCN(CC)S(=O)(=O)c1ccc2c(c1)n(C)c(=O)c(=O)n2C	-6.7	-3.5%	20.6%	-3.3	12.7%	-10.6
N#Cc1cc2cc3c(cc2nc1SCC(=O)N1CCOCC1)OCCO3	74.2*	0.0%	4.0%	51.8*	10.0%	-61.1*
CC(=O)Oc1ccc(N(C(C)=O)S(=O)(=O)c2ccc(C)cc2C)c2ccccc12	-6.0	8.28µM*	?	-0.6	2.62µM*	-34.0
COc1ccc2ccc(=O)oc2c1CC(=O)C(C)C	nt	nt	4.47µM*	nt	nt	0.7
CN(C)c1ccc(/C(=N\O)c2ccccc2)cc1	83.1*	61.4%	-12.1%	34.6*	59.5%	39.1
CC(=O)Nc1ccc(N=c2cc([N+](=O)[O-])cc(Cl)n2O)cc1	-7.5	-18.8%	10µM*	-4.8	-0.9%	-85.0*
Cc1ccc(-c2nc(CS(=O)(=O)CC(=O)NC(C)CCc3ccccc3)c(C)o2)cc1 (stereo not drawn)	nt	nt	nt	nt	nt	-33.6
COc1ccc(/C=N/NC(=O)CCCCCNC(=O)c2ccccc2)cc1	-15.0	-4.0%	9.5%	-1.1	38.6%	-7.1
COc1cccc(C2=NOC(C(=O)Nc3ccc4c(c3)OCO4)C2)c1OC (stereo not drawn)	16.8	1.6%	-12.6%	13.8	2.9%	-16.5
O=C(CSc1ncn[nH]1)c1ccc2c(c1)OCO2	29.6	28.7%	5.1%	13.7*	25.7%	34.9
CCOC(=O)c1cc(-c2nnc(-c3ccc(Cl)cc3)o2)c(C)nc1C	-2.4	nt	6.3%	-2.4	-3.6%	-1.3
CN(C(=O)Oc1ccc(F)cc1)c1ccccc1	-2.8	-0.8%	0.5%	-2.0	?	3.5
C=CCCC(=O)Nc1nc(C)c(-c2csc(Nc3ccc(Cl)cc3Cl)n2)s1	14.4	?	?	2.9	8.28µM*	-33.0
COC1=C(Nc2ccc(OC)cc2)C(=O)C(OC)=C(Nc2ccc(OC)cc2)C1=O	nt	nt	-0.9%	nt	nt	?
Cn1c(=O)c2[nH]c(CCCCCCCc3nc4ccccc4[nH]3)nc2n(C)c1=O	nt	nt	8.91µM*	nt	nt	-67.1*
CCCCCNCc1ccc(Cl)cc1	25.5	4.7%	11.1%	16.9	104.6%	?
COc1ccc(OCc2cc(C(=O)N(C)Cc3cnccn3)no2)c(Cl)c1	77.9*	68.6%	nt	46.0*	?	?
COc1ccc(-c2csc3ncnc(N4CCN(S(=O)(=O)c5ccc(C)c(C)c5)CC4)c23)cc1	nt	?	11.2µM*	nt	?	-0.9
SMILES	Shiga inhibitor	Pf growth 48h	HCV inhibitor	Cycloheximide cs	Pf growth 96h	HCMV antiviral
CCc1nc(NCc2cccs2)c2nnn(Cc3ccccc3)c2n1	nt	nt	nt	nt	nt	19.3
C=C(C)CNC(=S)N/N=C(\C)c1ccc(Cl)s1	15.1	11.7µM*	?	2.0	?	?
CSc1nc(N2CCN(C)CC2)c2ccccc2n1	-3.1	-9.7%	13.8%	-2.1	14.7µM*	33.4
Cc1[nH]n(-c2ccccc2)c(=O)c1C(=O)c1ccc([N+](=O)[O-])cc1	10.3	15.1%	-11.0%	1.7	-22.0%	-8.1
COc1ccc(NC(=O)/C(C#N)=C/c2cc(C)n(-c3ccc(F)cc3)c2C)cc1	nt	nt	nt	nt	nt	11.3
CCOc1cc(C(=O)Nc2ccc3nc(Nc4cccc(Cl)c4)cc(C)c3c2)cc(OCC)c1OCC	nt	nt	nt	nt	nt	-28.8
COc1ccc(N2CCN(C(=O)CCNC(=O)c3ccc(C(C)(C)C)cc3)CC2)cc1	-7.4	10.4µM*	?	-4.8	?	-38.0
CC(c1cccs1)N(C)Cc1nc(CCc2ccccc2)no1 (stereo not drawn)	37.0*	85.8%	9.6%	16.7	?	23.4
COC(=O)C1=C(c2cccc(OCc3ccccc3)c2)C[C@@H]2CC[C@H]1N2C(=O)NCc1ccc(C(C)(C)C)cc1	nt	3.7µM*	25.1µM*	nt	?	-17.1
Fc1ccc(Nc2nc(N3CCOCC3)nc(N3CCOCC3)n2)cc1Cl	2.4	?	-15.6%	-6.0	13.1µM*	-4.9
Cn1cc(Br)c(-c2cccc(N3C(=O)CCCC3=O)c2)n1	-3.5	0.1%	-9.6%	3.4	9.4%	-16.7
Cc1ccc(CCNC(=O)c2ccc3nc(N4CCC(C)CC4)sc3c2)cc1	nt	nt	nt	nt	nt	9.6
Cc1c(C#N)c2ccccc2n1CC(=O)O	6.4	4.9%	20.3%	8.1	-28.8%	4.9
O=C(c1cc2cc(Br)ccc2o1)N1CCN(c2ccccc2)CC1	78.2*	67.0%	?	50.9*	5.6%	15.0
Cc1ccc(C(=O)NC(C)c2ccc(-n3ccnc3)cc2)cc1S(=O)(=O)N1CCOCC1 (stereo not drawn)	nt	?	?	nt	?	-97.5*
O=C(Nc1ccccc1-c1ccccc1)c1ccc(=O)[nH]n1	83.0*	81.2%	-16.5%	46.1*	14.7µM*	?
N#C/C(=C\C=C\c1ccccc1[N+](=O)[O-])C(=O)NCc1ccccc1	26.4	3.7µM*	31.6µM*	31.2*	1.85µM*	-98.4*

From PubChem BioAssay
